Sampled rows, rich in hits. Any-hit rate of the full collection: about 12%.
BAZ2B inh – blocks human BAZ2B | AlphaScreen BAZ2B-H3K14Ac peptide displacement | Potency, µM (series often up to 114 µM), for the others: at the highest dose activity change, negative = inhibition, hits mostly inhibitors | AID 504333 | Q9UIF8 | 360,000 compounds, 4.4% hits; note: % is set by controls: 0 for no effect and ±100 for the full control effect; nearly all actives have a fitted effect of over 60% in size
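AlphaScreen displacement of biotin-H3(5-23)K14Ac peptide (50 nM final) from BAZ2B (50 nM final) in PBS pH 7.4, 0.01% Tween-20; complex preformed 30 min RT, then compounds (top 110 uM) 30 min RT, beads 20 min dark.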
PLK1 PBD inh – inhibitors of human PLK1 polo-box domain binding. Potency, µM, for inactives: max response, negative = inhibition, hits mostly inhibitors. 360,000 compounds, 2.8% hits. AID 720504. Plk1 PBD binding of FITC phosphopeptide, fluorescence polarization. P53350; note: series mostly up to about 57 µM; % is set by controls: 0 for no effect and ±100 for the full control effect; nearly all actives have a fitted effect of over 65% in size
Sfp PPTase inh – Sfp phosphopantetheinyl transferase inhibition | Biochemical Sfp PPTase activity, qHTS | Q9F4F7 | Potency, µM, for inactives: largest response in the series, negative = inhibition, most hits filed as inhibitors | 310,000 compounds, 3.5% hits;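 note: the enzyme is Sfp with the accession as filed and its product quenches rhodamine fluorescence; 0% = enzyme reaction without inhibitor and -100% = no enzyme wells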
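Reaction rates are the 30-min fluorescence difference (ex 525, em 598 nm) in wells containing 15 nM Sfp, 5 uM rhodamine-CoA and 12.5 uM BHQ-2-YbbR at pH 7.6 with 10 mM MgCl2.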
G9a inh – G9a (human) methyltransferase inhibition; Q96KQ7; G9a H3K9 monomethylation, AlphaScreen, 2 h; Potency, µM (series often up to 102 µM), without a hit: at the highest dose activity, negative = inhibition, usual class: inhibitors; 350,000 compounds, 8.8% hits; AID 504332; note: % is set by controls: 0 for no effect and ±100 for the full control effect; nearly all actives have a fitted effect of over 75% in size
Target sequence (Q96KQ7 913-1193 limits assumed): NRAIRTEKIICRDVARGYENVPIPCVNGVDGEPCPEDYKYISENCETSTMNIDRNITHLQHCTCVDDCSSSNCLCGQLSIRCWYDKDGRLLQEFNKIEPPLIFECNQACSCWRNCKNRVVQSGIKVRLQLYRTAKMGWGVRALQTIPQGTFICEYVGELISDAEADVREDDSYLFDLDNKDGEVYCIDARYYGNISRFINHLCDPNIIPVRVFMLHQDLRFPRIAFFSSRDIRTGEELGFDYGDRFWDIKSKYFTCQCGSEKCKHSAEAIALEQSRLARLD
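Quantitative HTS format: methyltransferase activity on a biotin-tagged H3K9 peptide is measured by AlphaScreen, using a rabbit anti-monomethyl-H3K9 antibody with streptavidin donor and anti-IgG acceptor beads. Final levels are 20 nM enzyme, 500 nM peptide, 20 uM SAM; 2 h RT.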
HP1b binding inh – blocks HP1-beta chromodomain binding to methylated histone tails. P83916. AlphaScreen HP1-beta / biotin-H3K9me3 peptide binding. Potency, µM (titrated, usually from 114 µM), inactives show top-dose activity change, negative = inhibition, most hits filed as inhibitors. 390,000 compounds, 0.56% hits; note: nearly all actives have a fitted effect of over 70% in size
Target sequence (P83916 whole entry, looked up): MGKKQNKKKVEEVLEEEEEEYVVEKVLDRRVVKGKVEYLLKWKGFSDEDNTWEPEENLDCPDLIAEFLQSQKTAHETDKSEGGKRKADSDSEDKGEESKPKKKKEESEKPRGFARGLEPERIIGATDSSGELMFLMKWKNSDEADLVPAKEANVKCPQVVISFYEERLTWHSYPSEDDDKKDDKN
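Compound inhibition of the preformed complex between 50 nM HP1-beta and 50 nM biotinylated H3K9me3 peptide was read by AlphaScreen. Buffer was PBS pH 7.4 with 0.01% Tween-20. Incubations ran 30 min at room temperature, with 10 ug/mL donor/acceptor beads.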
JMJD2A Tudor inh – inhibitors of human JMJD2A Tudor domain; O75164; AlphaScreen JMJD2A-Tudor / H3K4me3 peptide binding; Potency, µM (top dose mostly 114 µM), for the others: at the highest dose activity change, negative = inhibition, usual class: inhibitors; 390,000 compounds, 4.4% hits; AID 504339; note: % is set by controls: 0 for no effect and ±100 for the full control effect; nearly all actives have a fitted effect of over 50% in size
Numbers without * were called inactive; ! = repeats disagree; [ ] = remark or other dose. Calls come from the whole dose curve; as a rule, active = well fitted curve in the direction sought with a large enough effect; inconclusive = small, poorly fitted or top-dose-only effect, or another doubt; inactive = no such curve, though single readings can be large; an effect the other way counts as inactive or inconclusive. Potency is the fitted concentration of half-maximal effect.

What do the screens show for `CC(C)Oc1ccc(S(=O)(=O)N2CCCCC2)cc1NC(=O)CC1OC(=O)c2ccccc21` (stereo not given)?
BAZ2B inh: 9.1%; PLK1 PBD inh: -9.7%; G9a inh: -7.2%[0.501 µM]; HP1b binding inh: -1.4%; JMJD2A Tudor inh: -15.5%

What do the screens show for `COc1ccccc1Sc1nc(-c2ccccn2)ncc1OC`?
BAZ2B inh: 22.4µM*; PLK1 PBD inh: 3.0%; Sfp PPTase inh: -2.7%; G9a inh: inconclusive; HP1b binding inh: 37.2%; JMJD2A Tudor inh: 89.1µM*

Results for CN(C)CCNc1oc(COc2ccc(-c3ccccc3)cc2)nc1C#N ?
BAZ2B inh: inconclusive; PLK1 PBD inh: -4.1%; Sfp PPTase inh: -26.9%; G9a inh: 44.7µM*; HP1b binding inh: -16.5%; JMJD2A Tudor inh: inconclusive

What do the screens show for `CC1(C(=O)NS(=O)(=O)c2cccs2)CCN1C(=O)C1CCCCC1` (stereo not given)?
PLK1 PBD inh: -5.8%

What do the screens show for `COc1ccccc1NS(=O)(=O)c1ccc(O)c(NC(=S)NCC2CCCO2)c1` (stereo not given)?
BAZ2B inh: -9.1%; PLK1 PBD inh: 13.4µM*; Sfp PPTase inh: 25.1µM*; HP1b binding inh: inconclusive; JMJD2A Tudor inh: -13.8%

Results for Cc1ccc(-c2csc(N(CCCN3CCOCC3)C(=O)c3ccco3)n2)cc1 ?
BAZ2B inh: inconclusive; PLK1 PBD inh: -2.3%; Sfp PPTase inh: inconclusive; G9a inh: inconclusive; HP1b binding inh: 0.5%; JMJD2A Tudor inh: -34.5%

Results for CSc1ccc(S(=O)(=O)Nc2ccc(OCC(=O)N3CCOCC3)cc2)cc1 ?
BAZ2B inh: 1.5%; PLK1 PBD inh: inconclusive; Sfp PPTase inh: -24.6%; G9a inh: 11.2µM*; HP1b binding inh: 24.0%; JMJD2A Tudor inh: -9.3%

What do the screens show for `COc1cccc(NC(=O)c2cc(-c3ccco3)nc3ccccc23)c1`?
PLK1 PBD inh: -36.9%; HP1b binding inh: -21.3%; JMJD2A Tudor inh: inconclusive

Results for CCOc1ccccc1O[C@@H](c1ccccc1)[C@@H]1CNCCO1 ?
Sfp PPTase inh: 17.0%; G9a inh: -28.4%[12.7 µM]

Results for CN1CCN(C2=Nc3c(Cl)cc(Cl)c4cccc2c34)CC1 ?
BAZ2B inh: 28.2µM*; PLK1 PBD inh: inconclusive; Sfp PPTase inh: -22.5%; G9a inh: inconclusive; HP1b binding inh: inconclusive; JMJD2A Tudor inh: 50.1µM*

What do the screens show for `COc1cc(CNC(=O)C2CCCCN2S(=O)(=O)c2ccc(F)cc2)cc(OC)c1OC` (stereo not given)?
BAZ2B inh: -0.5%; G9a inh: 1.0%[59 µM]; HP1b binding inh: 39.0%; JMJD2A Tudor inh: -15.3%

How did O=C(NCCCN1CCN(c2ccc(F)cc2)CC1)c1ccc2nc(Cc3ccccc3)oc2c1 do in these assays?
BAZ2B inh: 31.6µM*; G9a inh: -37.8%[59 µM]; HP1b binding inh: -8.6%[57 µM]; JMJD2A Tudor inh: inconclusive

How did CN(C)CCCN1c2ccc([N+](=O)[O-])cc2CCc2cc([N+](=O)[O-])ccc21 do in these assays?
HP1b binding inh: inconclusive; JMJD2A Tudor inh: 17.8µM*

Results for O=C1NC(=O)/C(=C\c2ccccc2OCc2ccc([N+](=O)[O-])cc2)N1 ?
BAZ2B inh: -8.3%; PLK1 PBD inh: 23.8µM*; Sfp PPTase inh: 17.1%; G9a inh: 3.8%[59 µM]; HP1b binding inh: -8.0%; JMJD2A Tudor inh: inconclusive

How did CCOC(=O)CC(=O)CSc1nc2ccccc2c(=O)n1CCc1ccccc1 do in these assays?
BAZ2B inh: -5.2%; G9a inh: 62.9%[59 µM]; HP1b binding inh: 35.2%; JMJD2A Tudor inh: 25.0%

How did Cc1ccc(N=Nc2c(N)nn3c(C)cc(C)nc23)cc1 do in these assays?
BAZ2B inh: 6.5%; PLK1 PBD inh: -2.0%; Sfp PPTase inh: 16.9%; G9a inh: 16.9%[59 µM]; HP1b binding inh: 13.2%; JMJD2A Tudor inh: -7.5%

Bioassay records deposited in PubChem by National Center for Advancing Translational Sciences (NCATS).
